Compound activity (PubChem BioAssay)
Sampled rows, rich in hits. Any-hit rate of the full collection: about 1.5%.
N-glyco inh = N-linked glycosylation inhibition | reporter increase, % at 12.5 µM | D54 ERlucT glycosylation luciferase reporter, 24 h; percent of 100 nM tunicamycin response | 360,000 tested, 0.23% active;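 active means mean luciferase reporter signal, scaled so untreated is 0 and the glycosylation-blocking control 100, at or above a set limit in every replicate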;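 further: luciferase carries N-glycosylation sites so blocking glycosylation raises the light; 0% = median of neutral control wells and 100% = median of 100 nM tunicamycin wells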
RAD52 inh = blocks human RAD52 DNA annealing. 360,000 tested, 0.46% active. recombinant RAD52 DNA annealing, FRET fluorescence. inhibition, % at 18.7 µM. P43351. AID 651710;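 active means every replicate showing at least 50% inhibition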
F508del corr = CFTR F508del correction in bronchial cells; CFBE cells, YFP halide quenching; stimulated with forskolin plus potentiator P3; % fluorescence drop versus neutral controls; activity (quench increase), % at 7.58 µM; 350,000 tested, 0.36% active;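 active means mean added fluorescence quench of at least 8% versus neutral control, with both replicates also reaching 8%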;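 further: cells transiently co-express mutant CFTR-F508del with the halide-sensitive YFP; corrector assay measuring rescue of mutant channel to the surface after 24 h compound exposure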
dFosB act-1 = activators of mouse delta FosB homodimer; P13346; purified delta FosB, TAMRA-CDK5 oligo fluorescence polarization; percent of positive-control signal above neutral wells; activation, % at 25 µM; 340,000 tested, 0.99% active; AID 493131;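 active means mean activation above about 17%, with every replicate also reaching it, limit read from the data, passing the limit was not always enough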
Target sequence (P13346 whole entry, looked up): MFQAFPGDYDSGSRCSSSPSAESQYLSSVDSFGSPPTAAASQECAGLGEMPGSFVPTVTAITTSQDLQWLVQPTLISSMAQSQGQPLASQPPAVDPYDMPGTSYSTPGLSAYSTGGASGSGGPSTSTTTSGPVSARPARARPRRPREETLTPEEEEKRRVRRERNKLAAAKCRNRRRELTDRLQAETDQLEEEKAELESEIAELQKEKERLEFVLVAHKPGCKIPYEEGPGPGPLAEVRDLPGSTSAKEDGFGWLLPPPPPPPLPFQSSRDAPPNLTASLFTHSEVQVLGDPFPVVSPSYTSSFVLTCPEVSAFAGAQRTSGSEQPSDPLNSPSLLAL
RAD54 inh = blocks human RAD54 Holliday junction branch migration; inhibition, % at 10.4 µM; 360,000 tested, 0.14% active; Q92698; AID 602329; FAM/BHQ fluorescence;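 active means mean normalized replicate activity at least 40 and at least half of replicates scoring 40 or more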;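 further: 0% = median of neutral control wells and 100% = median of positive control wells; inhibitors cause a drop in the FAM fluorescence signal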
PvdQ acylase = blocks Pseudomonas aeruginosa PvdQ acylase activity; purified PvdQ acylase, fluorescence plate reader; inhibition, % at 10 µM; 340,000 tested, 0.063% active; in the data active means inhibition above about 30%, passing the limit was not always enough;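 further: 0% = vehicle neutral wells and 100% = reference inhibitor wells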
dFosB act-2 = activators of mouse delta FosB homodimer DNA binding | shares compounds with dFosB act-1 | activation, % at 24.9 µM | purified delta FosB, TAMRA-CDK5 oligo fluorescence polarization; normalised: neutral wells 0, positive control 100 | AID 588690 | 2,400 tested, under 10 active;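 active means highest replicate activation at or above 34% and every replicate reaching that threshold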;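 further: higher polarization means more probe DNA bound by delta FosB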
* hit, by the source's call.

Screening O=C(Nc1ccc(Cl)cc1)c1cnc(-c2ccccc2)nc1-c1ccccc1 returned N-glyco inh 9.6, dFosB act-1 21.5*, RAD54 inh 4.0, PvdQ acylase 0.7 and dFosB act-2 1.3.
COc1cc(-n2c(=O)c3ccccc3n(Cc3cccc(C)c3)c2=O)cc(OC)c1OC was read as N-glyco inh -2.6, RAD52 inh -6.8, F508del corr 0.0, dFosB act-1 53.2*, RAD54 inh 2.4, PvdQ acylase -16.2 and dFosB act-2 4.5.
For O=C(COC(=O)/C=C/c1cc(Br)ccc1F)Nc1ccc2[nH]c(=O)[nH]c2c1 the results were N-glyco inh 0.7, RAD52 inh 16.2, F508del corr -7.1, dFosB act-1 41.2*, RAD54 inh 2.5, PvdQ acylase -13.2 and dFosB act-2 1.3.
`Cc1noc(C)c1S(=O)(=O)Nc1ccc2c(c1)C(=O)N([C@@H](C)CO)C[C@H](C)[C@@H](CN(C)S(=O)(=O)c1ccc(F)cc1)OCCCC[C@@H](C)O2` gave F508del corr 1.0.
O=C(Nc1cccc2ccccc12)/C(=C/c1cccc([N+](=O)[O-])c1)NC(=O)c1cccs1 was read as N-glyco inh -3.7, dFosB act-1 24.0*, RAD54 inh -10.6, PvdQ acylase 5.2 and dFosB act-2 -5.1.
Screening O=C(Cc1ccccc1)Nc1nnc(SCC(=O)NC2CCCC2)s1 returned N-glyco inh 1.1, RAD52 inh 10.8, F508del corr -0.1, dFosB act-1 -6.4 and PvdQ acylase -10.9.
C[C@H](CO)N1C[C@H](C)[C@@H](CN(C)Cc2ccccn2)Oc2cc(-c3ccc(C#N)cc3)ccc2S1(=O)=O was read as F508del corr -2.8.
For CC(C)NC(=O)N1[C@@H]2CNC[C@H]1C2c1ccc(/C=C/c2ccccc2)cc1 (stereo partly specified) the results were RAD52 inh 33.6 and F508del corr -2.4.
For Cc1ccc(S(=O)(=O)Nc2cccc3c2O[C@H](CN(C)C(=O)NC2CCCCC2)[C@@H](C)CN([C@@H](C)CO)C3=O)cc1 the results were RAD52 inh -19.5, F508del corr -1.2 and RAD54 inh -0.8.
CC(=O)Nc1ccc(NC(=O)COC(=O)c2ccc(S(=O)(=O)N(C)c3ccccc3)cc2)cc1 was read as N-glyco inh 1.9, RAD52 inh -14.5, F508del corr 3.1, dFosB act-1 37.6*, RAD54 inh 0.0, PvdQ acylase -11.4 and dFosB act-2 0.4.
`NNc1nc(-c2ccccc2)cc(-c2ccccc2)n1` gave N-glyco inh -1.5, RAD52 inh 0.3, F508del corr -2.7, dFosB act-1 -13.6 and PvdQ acylase -9.2.
`Cc1ccc(-c2nnn(CC(=O)Nc3ccc(S(=O)(=O)N4CCC(C)CC4)cc3)n2)cc1` gave N-glyco inh 21.4, dFosB act-1 68.4*, RAD54 inh -4.0, PvdQ acylase -1.5 and dFosB act-2 6.8.
`Cc1ccc(S(=O)(=O)Nc2ccc3c(c2)C(=O)N([C@@H](C)CO)C[C@H](C)[C@@H](CN(C)S(=O)(=O)c2ccc(C)cc2)OCCCC[C@@H](C)O3)cc1` gave RAD52 inh -12.1, F508del corr 2.2 and RAD54 inh -3.5.
For CCOC(=O)c1cnc(SCC(=O)Nc2sc(C)c(C)c2C#N)nc1N the results were N-glyco inh 2.0, dFosB act-1 45.0*, RAD54 inh -12.6, PvdQ acylase -5.4 and dFosB act-2 -1.3.
Screening CO[C@@H]1CN(C)C(=O)c2cc(NC(=O)C3CC3)ccc2OC[C@@H](C)N(Cc2ccc(F)cc2)C[C@H]1C returned RAD52 inh -16.3, F508del corr -1.1 and RAD54 inh -4.5.
CCOC(=O)c1cnc(SCC(=O)Nc2cc(C(F)(F)F)ccc2N2CCOCC2)nc1N was read as N-glyco inh 0.0, dFosB act-1 20.5*, RAD54 inh -4.3, PvdQ acylase -3.2 and dFosB act-2 -1.0.
Screening C[C@@H]1CN([C@H](C)CO)S(=O)(=O)c2ccc(-c3cccnc3)cc2O[C@H]1CN(C)Cc1cncnc1 returned RAD52 inh -1.7, F508del corr -0.1 and RAD54 inh 2.8.
